The entries come from a sample that favours hits as a whole.
Dicer processing = inhibitors of human Dicer processing of pre-microRNA. AID 1347074. 47,000 tested, 6% active. z-score at 25 µM. Q9UPY3. cat-ELCCA pre-miR-21 Dicer processing, chemiluminescence; active compounds read high; in the data active = z-score above about 3, passing the limit was not always enough;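 also: plate controls were vehicle for no effect and no enzyme for full effect; higher signal means more uncleaved substrate so more Dicer inhibition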
* = called active by the depositor.

Results for CC(Oc1ccccc1F)C(=O)Nc1nc2ccc(S(C)(=O)=O)cc2s1 (configuration not stated) ?
Dicer processing: -0.69

Results for O=c1[nH]c(-c2ccccc2)nc(=S)[nH]1 ?
Dicer processing: 2

How did C#CCOc1nc2c(c(=O)n(C)c(=O)n2C)n1Cc1ccccc1 do in these assays?
Dicer processing: 0.67

How did COc1ccc(OC)c(CNc2nc3ccccc3n2CCN2CCOCC2)c1 do in these assays?
Dicer processing: 5.1*

How did COC(=O)c1cnn2c(C(F)F)cc(-c3ccc(C)cc3)nc12 do in these assays?
Dicer processing: -1.5

Results for Cc1ccc2ncnc(Nc3ccc(Cl)cc3)c2c1 ?
Dicer processing: -0.33

How did COC(=O)C1=C(C)Nc2ncnn2C1c1cccc(O)c1 (configuration not stated) do in these assays?
Dicer processing: 3

How did CCOc1ccc(Oc2nc(NCC(C)C)nc(N3CCOCC3)n2)nn1 do in these assays?
Dicer processing: 5.8*

How did CCCOC(=O)C(CC)Oc1ccc2c(=O)c(Oc3ccc(OC)cc3)coc2c1 (configuration not stated) do in these assays?
Dicer processing: -0.43

Results for COc1ccc(-c2coc3cc4oc(=O)c5ccccc5c4cc23)cc1 ?
Dicer processing: 2.8

What do the screens show for `COCCOC(=O)C1=C(C)NC2=C(C(=O)CC(c3cccs3)C2)C1c1ccc(O)c(OC)c1` (configuration not stated)?
Dicer processing: 2.5

What do the screens show for `COC(=O)c1sc(-c2ccc(Cl)cc2)cc1NC(=O)c1cccnc1Oc1ccccc1`?
Dicer processing: 1.9

Results for Clc1ccc(Sc2nc(-c3ccccc3)ns2)cc1 ?
Dicer processing: 1.5

Results for Cc1ccc(C(=O)CSc2n[nH]c(-c3ccco3)n2)cc1C ?
Dicer processing: -0.82

Results for CN(C)N1C(=O)c2cccc3cccc(c23)C1=O ?
Dicer processing: 3

How did COc1cccc(-c2nnc(SCc3ccccc3Cl)o2)c1 do in these assays?
Dicer processing: 0.14

Results for Cc1sc2nc(C)n(/N=C/c3cccnc3)c(=O)c2c1C ?
Dicer processing: 0.1

What do the screens show for `COCCOc1ccc(NC(=O)c2cc(OC)c(OC)c(OC)c2)cc1`?
Dicer processing: 1.5

What do the screens show for `OCC1OC(Nc2ccc(Cl)cc2)C(O)C(O)C1O` (configuration not stated)?
Dicer processing: 3.4*

How did Cc1nn(C)c(C)c1NC(=O)CCSc1nc(-c2ccco2)cc(C(F)(F)F)n1 do in these assays?
Dicer processing: 3*

How did O=C(Cn1cc(-c2ccccc2)nc1SCc1ccccc1)c1ccccc1 do in these assays?
Dicer processing: -2.1

What do the screens show for `Cc1c(Sc2ccc(Cl)cc2)cnn1CCC#N`?
Dicer processing: 0.45

What do the screens show for `c1ccc(-c2nn3c4cc(N5CCOCC5)ccc4nc3c3ccccc23)cc1`?
Dicer processing: 6.1*

How did CCOC(=O)c1sc(N2C(=O)c3oc4ccc(C)cc4c(=O)c3C2c2ccc(O)cc2)nc1C (configuration not stated) do in these assays?
Dicer processing: 0.43

How did N#Cc1c(-c2ccccc2)nc(SCc2ccccc2)[nH]c1=O do in these assays?
Dicer processing: 0.36

What do the screens show for `O=C(c1cccs1)N1CCN(c2ccnc3cc(Cl)ccc23)CC1`?
Dicer processing: 0.52

What do the screens show for `CC(C)C(=O)n1c2ccc(F)cc2c2nc3ccccc3nc21`?
Dicer processing: 1.1

What do the screens show for `O=C1C(Oc2ccc(Cl)cc2)C(c2ccc3c(c2)OCO3)N1CC1CCCO1` (configuration not stated)?
Dicer processing: 0.87

What do the screens show for `Cc1nnc(SCC(=O)Nc2ccc(F)c(F)c2)s1`?
Dicer processing: 2.4

How did Cc1ccnc(NC(c2ccccc2C)c2ccc3cccnc3c2O)c1 (configuration not stated) do in these assays?
Dicer processing: 2.1

What do the screens show for `COc1ccccc1Nc1nc(-c2c(C)nc3cc(C)ccn23)cs1`?
Dicer processing: 4.6*

Results for S=C(Nc1ccc(Cl)cc1)Nc1ccc(Cl)cc1 ?
Dicer processing: 1.8

What do the screens show for `CN(Cc1ccccc1)C(=O)c1cc2n(n1)C(C(F)(F)F)CC(c1ccccc1)N2` (configuration not stated)?
Dicer processing: 3*

How did CCOC(=O)Oc1ccc2c(=O)c(Oc3ccc(C(C)(C)C)cc3)coc2c1 do in these assays?
Dicer processing: 1.5

What do the screens show for `CCOC(=O)c1c(S(=O)(=O)Nc2ccccc2)c(-c2ccccc2)n(-c2ccccc2)c1C`?
Dicer processing: -0.18

What do the screens show for `COC(=O)CSc1nc2ccc(Cl)cc2s1`?
Dicer processing: 0.92

What do the screens show for `Cc1c(NC(=O)OCc2ccccc2)c(=O)n(-c2ccccc2)n1C`?
Dicer processing: -0.02

What do the screens show for `Fc1cccc(Cl)c1Cn1nnc(-c2ccccc2C(F)(F)F)n1`?
Dicer processing: 3.1*

Results for COc1ccc(N2C(=O)N(c3ccc(OC)cc3)C3CS(=O)(=O)CC32)cc1 (configuration not stated) ?
Dicer processing: 3.9*

How did CCOC(=O)Cc1nc2ccccc2o1 do in these assays?
Dicer processing: 2

Results for O=C(CC1(O)C(=O)N(CCc2ccccc2)c2ccc(Cl)cc21)c1ccccc1O (configuration not stated) ?
Dicer processing: 0.65

How did O=C(CSc1nnc(-c2ccccc2)o1)c1ccccc1 do in these assays?
Dicer processing: -1.1

Source: PubChem
